In PubChem BioAssay AID1159580 (chemical genetic matrix, 2015):
Several values for one entry are separate records, joined by “and”; a condition that tells them apart may be missing. Equal values may be shown once. Out of some 5,500 compounds screened, about 2,000 (36%) were called active. Another 18% or so got no clear call; they are omitted. No stated cut-off is given here; in the data, active means normalized growth mostly below about 0.91 (no sharp cut-off); inconclusive means no clear call, values can overlap the other calls; inactive means mostly above about 0.92. The list shows a part of the results.

Assay: chemical genetic growth profiling, strain panel (AID 1159580);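 further: tested at 20 µM; growth read once vehicle control cultures reached saturation at 30 °C; 1 = growth at the plate median or of vehicle wells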
Details: growth OD

Measured: normalized growth

O=C(O)c1cccnc1C(=O)O
inactive: S. cerevisiae deletion strains, locus YJR066W, strain TOR1, stronger effect = lower value 0.979 | S. cerevisiae deletion strains, locus YJR075W, strain HOC1, stronger effect = lower value 1.08 | S. cerevisiae deletion strains, locus YKL009W, strain mrt4, stronger effect = lower value 1.03 | S. cerevisiae deletion strains, locus YKL068W, stronger effect = lower value 0.982 | S. cerevisiae deletion strains, locus YKL085W, strain MDH1 (second series), stronger effect = lower value 0.982 | S. cerevisiae deletion strains, locus YKL085W, strain MDH1, stronger effect = lower value 0.982 | S. cerevisiae deletion strains, locus YKL160W, strain elf1, stronger effect = lower value 0.999 | S. cerevisiae deletion strains, locus YKL190W, strain CNB1, stronger effect = lower value 1.01 | S. cerevisiae deletion strains, locus YKR001C, strain vps1, stronger effect = lower value 0.986 | S. cerevisiae deletion strains, locus YKR026C, strain gcn3, stronger effect = lower value 0.981 | S. cerevisiae deletion strains, locus YKR091W, strain srl3, stronger effect = lower value 0.999 | S. cerevisiae deletion strains, locus YLL001W, strain dnm1, stronger effect = lower value 1.04 | S. cerevisiae deletion strains, locus YLL026W, stronger effect = lower value 1.01 | S. cerevisiae deletion strains, locus YLL041C, strain sdh2, stronger effect = lower value 1 | S. cerevisiae deletion strains, locus YLR027C, strain aat2, stronger effect = lower value 1.01 | S. cerevisiae deletion strains, locus YLR039C, strain RIC1, stronger effect = lower value 1.08 | S. cerevisiae deletion strains, locus YLR058C, strain SHM2, stronger effect = lower value 1.02 | S. cerevisiae deletion strains, locus YLR102C, strain apc9, stronger effect = lower value 0.985 | S. cerevisiae deletion strains, locus YLR113W, strain HOG1, stronger effect = lower value 0.996 | S. cerevisiae deletion strains, locus YLR221C, strain rsa3, stronger effect = lower value 1.04 | S. cerevisiae deletion strains, locus YLR258W, strain gsy2, stronger effect = lower value 1.01 | S. cerevisiae deletion strains, locus YLR262C, strain YPT6 (second series), stronger effect = lower value 1.01 | S. cerevisiae deletion strains, locus YLR262C, strain YPT6, stronger effect = lower value 1.09 | S. cerevisiae deletion strains, locus YLR268W, strain sec22, stronger effect = lower value 1.01 | S. cerevisiae deletion strains, locus YLR320W, strain mms22, stronger effect = lower value 1.04 | S. cerevisiae deletion strains, locus YLR330W, strain CHS5, stronger effect = lower value 1.01 | S. cerevisiae deletion strains, locus YLR342W, strain FKS1 (second series), stronger effect = lower value 1.01 | S. cerevisiae deletion strains, locus YLR342W, strain FKS1, stronger effect = lower value 1.01 | S. cerevisiae deletion strains, locus YLR357W, strain rsc2, stronger effect = lower value 0.987 | S. cerevisiae deletion strains, locus YLR370C, strain arc18, stronger effect = lower value 0.984 | S. cerevisiae deletion strains, locus YLR371W, strain rom2, stronger effect = lower value 0.986 | S. cerevisiae deletion strains, locus YLR384C, strain iki3, stronger effect = lower value 1.01 | S. cerevisiae deletion strains, locus YLR418C, strain cdc73, stronger effect = lower value 1.04 | S. cerevisiae deletion strains, locus YML016C, strain PPZ1, stronger effect = lower value 1.01 | S. cerevisiae deletion strains, locus YML032C, strain rad52, stronger effect = lower value 1.01 | S. cerevisiae deletion strains, locus YML120C, strain ndi1, stronger effect = lower value 1 | S. cerevisiae deletion strains, locus YML124C, strain tub3, stronger effect = lower value 0.989 | S. cerevisiae deletion strains, locus YMR058W, strain fet3, stronger effect = lower value 1 | S. cerevisiae deletion strains, locus YMR078C, strain ctf18, stronger effect = lower value 0.99 | S. cerevisiae deletion strains, locus YMR125W, strain sto1, stronger effect = lower value 1 | S. cerevisiae deletion strains, locus YMR129W, stronger effect = lower value 0.987 | S. cerevisiae deletion strains, locus YMR205C, strain PFK2, stronger effect = lower value 0.988 | S. cerevisiae deletion strains, locus YMR223W, strain ubp8, stronger effect = lower value 1.01 | S. cerevisiae deletion strains, locus YMR231W, strain pep5, stronger effect = lower value 0.996 | S. cerevisiae deletion strains, locus YMR307W, strain GAS1, stronger effect = lower value 1.02 and 0.993 | S. cerevisiae deletion strains, locus YNL067W, strain RPL9B, stronger effect = lower value 1.06 | S. cerevisiae deletion strains, locus YNL071W, strain lat1, stronger effect = lower value 0.998 | S. cerevisiae deletion strains, locus YNL128W, strain TEP1, stronger effect = lower value 1.03 and 1.01 | S. cerevisiae deletion strains, locus YNL175C, strain NOP13, stronger effect = lower value 1.02 | S. cerevisiae deletion strains, locus YNL183C, strain NPR1, stronger effect = lower value 0.934 | S. cerevisiae deletion strains, locus YNL197C, strain WHI3, stronger effect = lower value 1.01 | S. cerevisiae deletion strains, locus YNL209W, strain ssb2, stronger effect = lower value 0.994 | S. cerevisiae deletion strains, locus YNL224C, strain SQS1, stronger effect = lower value 0.998 | S. cerevisiae deletion strains, locus YNL233W, strain BNI4, stronger effect = lower value 1.06 | S. cerevisiae deletion strains, locus YNL248C, strain rpa49, stronger effect = lower value 0.997 | S. cerevisiae deletion strains, locus YNL250W, strain rad50, stronger effect = lower value 0.984 | S. cerevisiae deletion strains, locus YNL271C, strain bni1, stronger effect = lower value 0.962 | S. cerevisiae deletion strains, locus YNL298W, strain CLA4, stronger effect = lower value 0.977 | S. cerevisiae deletion strains, locus YNL307C, strain MCK1, stronger effect = lower value 1.01 | S. cerevisiae deletion strains, locus YNL322C, strain KRE1 (second series), stronger effect = lower value 0.985 | S. cerevisiae deletion strains, locus YNL322C, strain KRE1, stronger effect = lower value 1.01 | S. cerevisiae deletion strains, locus YNR049C, strain mso1, stronger effect = lower value 0.989 | S. cerevisiae deletion strains, locus YNR052C, strain pop2, stronger effect = lower value 0.996 | S. cerevisiae deletion strains, locus YOL006C, strain TOP1, stronger effect = lower value 1.11 | S. cerevisiae deletion strains, locus YOL012C, strain htz1 1.66 | S. cerevisiae deletion strains, locus YOL147C, strain pex11, stronger effect = lower value 0.99 | S. cerevisiae deletion strains, locus YOR001W, strain rrp6, stronger effect = lower value 1.04 | S. cerevisiae deletion strains, locus YOR061W, strain CKA2, stronger effect = lower value 1.02 | S. cerevisiae deletion strains, locus YOR069W, strain VPS5, stronger effect = lower value 1.02 | S. cerevisiae deletion strains, locus YOR070C, strain gyp1, stronger effect = lower value 0.998 | S. cerevisiae deletion strains, locus YOR080W, strain dia2, stronger effect = lower value 0.974 | S. cerevisiae deletion strains, locus YOR083W, strain WHI5 (second series), stronger effect = lower value 1.03 | S. cerevisiae deletion strains, locus YOR083W, strain WHI5, stronger effect = lower value 0.945 | S. cerevisiae deletion strains, locus YOR106W, strain vam3, stronger effect = lower value 0.991 | S. cerevisiae deletion strains, locus YOR136W, strain idh2, stronger effect = lower value 1.02 | S. cerevisiae deletion strains, locus YOR144C, strain elg1, stronger effect = lower value 0.979 | S. cerevisiae deletion strains, locus YOR184W, strain ser1, stronger effect = lower value 0.998 | S. cerevisiae deletion strains, locus YOR231W, strain MKK1, stronger effect = lower value 1.03 | S. cerevisiae deletion strains, locus YOR265W, strain rbl2, stronger effect = lower value 0.989 | S. cerevisiae deletion strains, locus YOR270C, strain vph1, stronger effect = lower value 0.984 | S. cerevisiae deletion strains, locus YOR290C, strain snf2, stronger effect = lower value 0.987 | S. cerevisiae deletion strains, locus YOR316C, strain cot1, stronger effect = lower value 0.993 | S. cerevisiae deletion strains, locus YPL051W, strain arl3, stronger effect = lower value 1.02 | S. cerevisiae deletion strains, locus YPL055C, strain LGE1, stronger effect = lower value 1.11 | S. cerevisiae deletion strains, locus YPL078C, strain atp4, stronger effect = lower value 1.05 | S. cerevisiae deletion strains, locus YPL106C, strain sse1, stronger effect = lower value 1.06 | S. cerevisiae deletion strains, locus YPL240C, strain hsp82, stronger effect = lower value 0.994 | S. cerevisiae deletion strains, locus YPL256C, strain CLN2, stronger effect = lower value 1 | S. cerevisiae deletion strains, locus YPR119W, strain clb2, stronger effect = lower value 0.988 | S. cerevisiae deletion strains, locus YPR141C, strain kar3, stronger effect = lower value 0.978 | S. cerevisiae deletion strains, locus YPR163C, strain tif3, stronger effect = lower value 0.996 | S. cerevisiae deletion strains, locus YPR167C, strain met16, stronger effect = lower value 0.983 | S. cerevisiae deletion strains, strain wtn01, stronger effect = lower value 0.997 | S. cerevisiae strains, strain wild type, stronger effect = lower value 1.02
